# Test results as given in PubChem BioAssay (NCI).
# Several values for one entry are separate records, joined by “and”; a condition that tells them apart may be missing. Identical values can stand only once. About 83,000 compounds went through this panel and 20% of them were active in at least one assay; those are over-represented in the sample as a whole.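 48-hour exposure, single concentration, 96-well plates; percent growth endpoint where 0 means no net growth. Active: below 10.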 Activity calls are given as the source filed them.
# How the values were obtained:
# Test in all cases: NCI-60 one-dose screen, 48 h (100 = growth as untreated, 0 = no growth, -100 = all killed)
# HCT-15 colon = tested on: HCT-15 colon
# HT29 colon = conditions: 10 µM unless noted
# SNB-75 CNS = tested on: SNB-75 CNS
# SNB-19 CNS = tested on: SNB-19 CNS
# U251 CNS = tested on: U251 CNS
# PC-3 prostate = tested on: PC-3 prostate
# SK-MEL-5 melanoma = tested on: SK-MEL-5 melanoma
# UACC-62 melanoma = tested on: UACC-62 melanoma
# LOX IMVI melanoma = tested on: LOX IMVI melanoma
# SK-MEL-28 melanoma = tested on: SK-MEL-28 melanoma
compound,measurement,setting,value
COc1ccc(-c2cn[nH]c2-c2cc(OC)c(OC)c(OC)c2)cc1N,growth,HCT-15 colon; 10 µM unless noted,8.28% (active) and 13.1% (inactive)
same,growth,HT29 colon,1.51% (active) and 10.1% (inactive)
same,growth,SNB-75 CNS; 10 µM unless noted,57.5% (inactive) and 20.3% (inactive)
same,growth,SNB-19 CNS; 10 µM unless noted,34.4% (inactive) and 34.1% (inactive)
same,growth,U251 CNS; 10 µM unless noted,9.51% (active) and 19.3% (inactive)
same,growth,PC-3 prostate; 10 µM unless noted,19.1% (inactive) and 27.2% (inactive)
same,growth,SK-MEL-5 melanoma; 10 µM unless noted,-40.3% (active) and -49.2% (active)
same,growth,UACC-62 melanoma; 10 µM unless noted,46.1% (inactive) and 32.6% (inactive)
same,growth,LOX IMVI melanoma; 10 µM unless noted,35.2% (inactive) and 28.5% (inactive)
same,growth,SK-MEL-28 melanoma; 10 µM unless noted,49.7% (inactive) and 62.5% (inactive)
COC(=O)/C=C/c1cc(O)c2c(c1)C(C(=O)OC)C(c1ccc(O)c(O)c1)O2 (stereo not drawn),growth,HCT-15 colon; 10 µM unless noted,16.7% (inactive) and 16.2% (inactive)
same,growth,HT29 colon,22.8% (inactive) and 16.3% (inactive)
same,growth,SNB-75 CNS; 10 µM unless noted,52.9% (inactive) and 37.5% (inactive)
same,growth,SNB-19 CNS; 10 µM unless noted,35.7% (inactive) and 37.2% (inactive)
same,growth,U251 CNS; 10 µM unless noted,20.7% (inactive) and 14.9% (inactive)
same,growth,PC-3 prostate; 10 µM unless noted,20.3% (inactive) and 17% (inactive)
same,growth,SK-MEL-5 melanoma; 10 µM unless noted,3.62% (active) and -13.7% (active)
same,growth,UACC-62 melanoma; 10 µM unless noted,25.9% (inactive) and 31.2% (inactive)
same,growth,LOX IMVI melanoma; 10 µM unless noted,20.8% (inactive) and 16.3% (inactive)
same,growth,SK-MEL-28 melanoma; 10 µM unless noted,55.3% (inactive) and 53% (inactive)
CC1=C[C@H]2c3c(c(O)c(O)c4oc5cc(O)cc(O)c5c(=O)c34)[C@H](c3cc(O)c(O)c4oc5cc(O)cc(O)c5c(=O)c34)[C@H]2C(C)(C)C1,growth,HCT-15 colon; 10 µM unless noted,15.4% (inactive) and 3.72% (active)
same,growth,HT29 colon,-1.98% (active) and -20.8% (active)
same,growth,SNB-75 CNS; 10 µM unless noted,24.1% (inactive) and -10.6% (active)
same,growth,SNB-19 CNS; 10 µM unless noted,13.3% (inactive) and -11.3% (active)
same,growth,U251 CNS; 10 µM unless noted,0.997% (active) and -15.3% (active)
same,growth,PC-3 prostate; 10 µM unless noted,14.4% (inactive) and -26.9% (active)
same,growth,SK-MEL-5 melanoma; 10 µM unless noted,-84.2% (active) and -98.1% (active)
same,growth,UACC-62 melanoma; 10 µM unless noted,-43.1% (active) and -68.9% (active)
same,growth,LOX IMVI melanoma; 10 µM unless noted,-93.9% (active) and -100% (active)
same,growth,SK-MEL-28 melanoma; 10 µM unless noted,10.3% (inactive) and -22.8% (active)
Oc1c(Cl)cc(Cl)cc1Sc1cc(Cl)cc(Cl)c1O,growth,HCT-15 colon; 10 µM unless noted,8.23% (active) and 78.1% (inactive)
same,growth,HT29 colon,66.2% (inactive) and 15.8% (inactive) and 108% (inactive)
same,growth,SNB-75 CNS; 10 µM unless noted,97.2% (inactive) and 55.2% (inactive) and 100% (inactive)
same,growth,SNB-19 CNS; 10 µM unless noted,43.4% (inactive) and -0.0882% (active) and 74.5% (inactive)
same,growth,U251 CNS; 10 µM unless noted,48.8% (inactive) and 8.95% (active) and 71.5% (inactive)
same,growth,PC-3 prostate; 10 µM unless noted,10.7% (inactive) and 1.87% (active) and 48% (inactive)
same,growth,SK-MEL-5 melanoma; 10 µM unless noted,48% (inactive) and 51% (inactive)
same,growth,UACC-62 melanoma; 10 µM unless noted,19.1% (inactive) and -29% (active) and 50.2% (inactive)
same,growth,LOX IMVI melanoma; 10 µM unless noted,80.7% (inactive) and 41.3% (inactive) and 96% (inactive)
same,growth,SK-MEL-28 melanoma; 10 µM unless noted,58.3% (inactive) and 27.8% (inactive) and 95.3% (inactive)
Cc1cc(N=Nc2ccc(C)c(N=Nc3cc(C)c(N)cc3N)c2)c(N)cc1N,growth,HCT-15 colon; 10 µM unless noted,95.9% (inactive) and 44.3% (inactive)
same,growth,HT29 colon,92.8% (inactive) and 40.8% (inactive)
same,growth,SNB-75 CNS; 10 µM unless noted,78% (inactive) and 72.7% (inactive)
same,growth,SNB-19 CNS; 10 µM unless noted,97.7% (inactive) and 91.2% (inactive)
same,growth,U251 CNS; 10 µM unless noted,97% (inactive) and 86.7% (inactive)
same,growth,PC-3 prostate; 10 µM unless noted,64.6% (inactive)
same,growth,SK-MEL-5 melanoma; 10 µM unless noted,100% (inactive) and 78.7% (inactive)
same,growth,UACC-62 melanoma; 10 µM unless noted,91.7% (inactive) and 93.9% (inactive)
same,growth,LOX IMVI melanoma; 10 µM unless noted,90.8% (inactive) and 82.6% (inactive)
same,growth,SK-MEL-28 melanoma; 10 µM unless noted,98.9% (inactive) and 88.4% (inactive)
CCN(CC)CCCC(CNc1ccnc2cc(Cl)ccc12)c1ccc(Cl)cc1 (stereo not drawn),growth,HCT-15 colon; 10 µM unless noted,-29.5% (active) and 5.81% (active)
same,growth,HT29 colon,3.38% (active) and -5.84% (active)
same,growth,SNB-75 CNS; 10 µM unless noted,-76.2% (active) and -39.9% (active)
same,growth,SNB-19 CNS; 10 µM unless noted,2.34% (active) and 92.4% (inactive)
same,growth,U251 CNS; 10 µM unless noted,-71.9% (active) and -57.4% (active)
same,growth,PC-3 prostate; 10 µM unless noted,34.2% (inactive) and 19.3% (inactive)
same,growth,SK-MEL-5 melanoma; 10 µM unless noted,-92.8% (active) and -96.9% (active)
same,growth,UACC-62 melanoma; 10 µM unless noted,-77.6% (active) and 97.7% (inactive)
same,growth,LOX IMVI melanoma; 10 µM unless noted,-85.5% (active) and -13% (active)
same,growth,SK-MEL-28 melanoma; 10 µM unless noted,-83.7% (active) and -85.7% (active)
COc1ccc(Cl)cc1C(=O)NCCc1ccc(S(=O)(=O)NC(=O)NC2CCCCC2)cc1,growth,HCT-15 colon; 10 µM,109% (inactive) and 108% (inactive)
same,growth,HCT-15 colon; 100 µM,42.6% (inactive)
same,growth,SNB-75 CNS; 10 µM,104% (inactive) and 94% (inactive)
same,growth,SNB-75 CNS; 100 µM,67.4% (inactive)
same,growth,SNB-19 CNS; 10 µM,104% (inactive) and 97.9% (inactive)
same,growth,SNB-19 CNS; 100 µM,68.5% (inactive)
same,growth,U251 CNS; 10 µM,94.3% (inactive) and 98.7% (inactive)
same,growth,U251 CNS; 100 µM,60.3% (inactive)
same,growth,PC-3 prostate; 10 µM,93.2% (inactive) and 110% (inactive)
same,growth,PC-3 prostate; 100 µM,52.8% (inactive)
same,growth,SK-MEL-5 melanoma; 10 µM,101% (inactive) and 96.2% (inactive)
same,growth,SK-MEL-5 melanoma; 100 µM,45.5% (inactive)
same,growth,UACC-62 melanoma; 10 µM,83.8% (inactive) and 92.1% (inactive)
same,growth,UACC-62 melanoma; 100 µM,51.2% (inactive)
same,growth,LOX IMVI melanoma; 10 µM,102% (inactive) and 95.9% (inactive)
same,growth,LOX IMVI melanoma; 100 µM,64.7% (inactive)
same,growth,SK-MEL-28 melanoma; 10 µM,132% (inactive) and 118% (inactive)
same,growth,SK-MEL-28 melanoma; 100 µM,57.5% (inactive)
